The text below walks through data of PubChem BioAssay (NCATS).

Where “and” joins values, the source holds several entries; their conditions need not be identical. Identical values can stand only once. Results filed as inconclusive are left out. A number with no mark means an inactive call. The call rests on the fitted dose curve.

Chain of Peroxisome proliferator-activated receptor delta (Homo sapiens) (Q03181 whole entry, looked up): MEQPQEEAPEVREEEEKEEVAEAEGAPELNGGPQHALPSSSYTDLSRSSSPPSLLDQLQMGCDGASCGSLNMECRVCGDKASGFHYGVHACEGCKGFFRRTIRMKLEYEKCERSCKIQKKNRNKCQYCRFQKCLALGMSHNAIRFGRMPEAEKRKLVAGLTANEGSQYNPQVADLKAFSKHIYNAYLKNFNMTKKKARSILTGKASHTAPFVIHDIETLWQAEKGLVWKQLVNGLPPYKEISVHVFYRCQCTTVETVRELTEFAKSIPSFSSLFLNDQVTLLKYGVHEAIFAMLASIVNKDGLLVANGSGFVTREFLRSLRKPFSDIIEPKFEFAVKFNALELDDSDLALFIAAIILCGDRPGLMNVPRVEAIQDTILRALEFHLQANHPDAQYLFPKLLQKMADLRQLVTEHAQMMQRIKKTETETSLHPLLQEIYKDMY

The target in one assay is Bile acid receptor (Homo sapiens) (UniProt Q96RI1). The assay can be described thus: qHTS assay for small molecule agonists of farnesoid X receptor signaling (AID 588527).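 Further: 0% = vehicle basal and 100% = reference agonist.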 As to conditions: HEK293T FXR-UAS-bla, beta-lactamase ratio, 16 h; active compounds read high. A digest of the protocol: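 Quantitative HTS used FXR-UAS-bla HEK293T cells with 16 h compound incubation at 37 C. EC50 values came from concentration-response curves normalized to chenodeoxycholic acid.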
Chain of Bile acid receptor (Homo sapiens) (Q96RI1 whole entry, looked up): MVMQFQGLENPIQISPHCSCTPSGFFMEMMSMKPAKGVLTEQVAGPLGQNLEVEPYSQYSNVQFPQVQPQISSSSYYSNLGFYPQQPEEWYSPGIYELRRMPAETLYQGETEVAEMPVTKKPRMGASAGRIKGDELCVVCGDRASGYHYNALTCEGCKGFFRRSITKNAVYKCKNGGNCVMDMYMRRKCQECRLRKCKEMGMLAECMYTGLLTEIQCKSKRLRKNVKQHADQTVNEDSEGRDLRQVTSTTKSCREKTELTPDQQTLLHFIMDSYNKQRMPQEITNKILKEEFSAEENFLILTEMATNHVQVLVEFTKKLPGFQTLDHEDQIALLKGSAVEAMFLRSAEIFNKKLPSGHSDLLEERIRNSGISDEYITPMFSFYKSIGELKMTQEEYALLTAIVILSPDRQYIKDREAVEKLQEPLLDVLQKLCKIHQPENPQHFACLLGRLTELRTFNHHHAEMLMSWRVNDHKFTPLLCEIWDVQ
Regarding `CCOC(=O)C(C)(C)Oc1ccc(Cl)cc1`, the activation is 1.97%.
With `CNC(=O)Oc1ccc2c(c1)[C@]1(C)CCN(C)[C@@H]1N2C`, the activation was 1.98%.
For the molecule `Oc1ccc(/C=C/c2cc(O)cc(O)c2)cc1`, the activation was -3.05% and -1.39%.
On to `CCCCC1C(=O)N(c2ccccc2)N(c2ccccc2)C1=O`, for which the activation is -3.79% and -9.64%.
Turning to `C[C@]12CC[C@@H]3c4ccc(O)cc4CC[C@H]3[C@@H]1CCC2=O`, the activation was 5.41%.

A further assay has as its target Peroxisome proliferator-activated receptor delta (Homo sapiens) (UniProt Q03181). Put plainly: qHTS assay for small molecule agonists of peroxisome proliferator-activated receptor delta signaling (AID 588534).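 Further: 0% = DMSO basal wells and 100% = positive control agonist at 10 µM.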 The settings on record: HEK293T PPARdelta-UAS-bla, beta-lactamase ratio, 18 h; series mostly up to 76.7 µM; activation: at the top concentration. A digest of the protocol:
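Cell-based beta-lactamase reporter assay run in agonist mode: cells seeded and incubated 5 hrs at 37 C, compounds added and incubated 18 hrs at 37 C. CCF4 dye fluorescence read after 2 hrs at RT; EC50 and efficacy from Hill fits.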
For `CNC(=O)Oc1ccc2c(c1)[C@]1(C)CCN(C)[C@@H]1N2C`, the “activation” value was -0.252%.
In the case of `Oc1ccc(/C=C/c2cc(O)cc(O)c2)cc1`, the “activation” value was -13%.
Turning to `C[C@]12CCC(=O)C=C1CC[C@@H]1[C@@H]2[C@@H](O)C[C@@]2(C)[C@H]1CC[C@]2(O)C(=O)CO`, the “activation” value was -5.67%.
